Reference: PubChem BioAssay (NCATS)
Values joined by “and” are separate entries in the source; they are usually repeats but may differ in a detail not shown here. Equal entries are not always repeated. Records with an inconclusive call do not appear. Active and inactive are the calls of the source. Unless noted, the call rests on the fitted dose curve; in most records, active means well fitted curve in the direction sought with a large enough effect; inconclusive means small, poorly fitted or top-dose-only effect, or another doubt; inactive means no such curve, though single readings can be large; an effect the other way counts as inactive or inconclusive.

Assays:
[1] = Cell Viability - LYMP1-002 - Assay at 40 hr (AID 994); further: nearly all actives have a fitted effect of over 60% in size; further: potency means the concentration at half of the fitted maximal effect
Method in brief: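 Cytotoxicity was read as loss of cellular ATP (CellTiter-Glo luminescence) after 40 hr compound exposure at 37 C of 2500 LYMP1-002 lymphoblastoid cells per well. Concentration-response data were fitted with the standard Hill equation to give AC50.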

[2] = biological target: Chromobox protein homolog 1 (Homo sapiens) (UniProt P83916); assay: qHTS Validation Assay for Inhibitors of HP1-beta Chromodomain Interactions with Methylated Histone Tails (AID 488953); further: nearly all actives have a fitted effect of over 50% in size; further: potency means the concentration at half of the fitted maximal effect
Method in brief: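 AlphaScreen proximity signal from streptavidin donor and nickel chelate acceptor beads (final 10 ug/mL) after 30 min dark incubation. Compounds had 30 min at room temperature with preformed complex of 50 nM HP1-beta and 50 nM b-H3(1-18)K9me3 in PBS pH 7.4 with 0.01% Tween-20.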

[3] = Cell Viability - BJ (AID 421; calls by dose curve;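 further: potency means the concentration at half of the fitted maximal effect; cells exposed to compound for 40 hours at 37 °C before readout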); details: BJ fibroblast viability, qHTS
Method in brief: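 Luminescent ATP signal (CellTiter-Glo, 20 min at room temperature) served as the read-out of viable BJ cells after 40 hours of compound treatment. Responses were scaled between DMSO and 100 uM tamoxifen, and AC50 values were obtained by Hill modeling.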

[4] = Cell Viability - Hek293 (AID 427;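 active means compounds whose dose-response curve shows a full or clear partial loss of cell viability, called from curve shape rather than a numeric limit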;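 further: potency means the concentration at half of the fitted maximal effect; cells exposed to compound for 40 hours at 37 °C before reading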); details: qHTS
Method in brief: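 Luminescent ATP read-out (CellTiter-Glo, 20 min RT) after 40 hr compound exposure at 37 °C in complete medium. Signal normalized to DMSO (basal) and 100 uM tamoxifen (100% inhibition); concentration-response fitted with the standard Hill equation to give AC50.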

[5] = Cell Viability - HepG2 (AID 433; calls by dose curve;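 further: potency means the concentration at half of the fitted maximal effect; potency for ATP loss meaning cytotoxicity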); details: qHTS
Method in brief: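 Cytotoxicity is scored as loss of intracellular ATP in HepG2 cells exposed to compounds for 40 h. Concentration-response curves, normalized to DMSO and 100 uM tamoxifen, give AC50 values.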

[6] = Cell Viability - SK-N-SH (AID 435; calls by dose curve;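 further: potency means the concentration at half of the fitted maximal effect; compound exposure lasted 40 h at 37 °C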); details: SK-N-SH neuroblastoma cell viability qHTS
Method in brief: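 Cells seeded at 1500 per well and incubated 5 hr at 37 °C. Compound added, then 40 hr at 37 °C. CellTiter-Glo added, 20 min at room temperature, luminescence read.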

[7] = Cell Viability - HUV-EC-C (AID 542); further: on the % scale 0 is the no-effect control and ±100 the full control effect; nearly all actives have a fitted effect of over 35% in size
Method in brief: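 CellTiter-Glo luminescence measured ATP loss in HUV-EC-C cells (1000/well) after 40 hr compound exposure at 37 °C, in complete culture medium. Concentration-response data were Hill-fitted to give AC50.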

[8] = Cell Viability - Mesenchymal (AID 546);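 further: cells exposed to compound for 40 hours before reading; 0% = DMSO only and -100% = 100 µM tamoxifen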
Method in brief: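 CellTiter-Glo luminescence (intracellular ATP, 20 min room temperature) after 40 hr compound exposure at 37 °C of 1000 glomerulus-derived human kidney mesenchymal cells/well; AC50 values obtained by fitting qHTS concentration-response data to the Hill equation.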

[9] = Cellular Toxicity (caspase-3) HepG2 (AID 654);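 further: cells exposed to compound for 16 hours before reading; 0% = DMSO alone and 100% = caspase signal from 100 µM tamoxifen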
Method in brief: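 Caspase 3/7 activation is measured as a luminescence increase (aminoluciferin substrate) after 16 h compound exposure of human hepatocarcinoma HepG2 cells. AC50 values are Hill fits, scaled between DMSO baseline and 100 uM tamoxifen stimulation.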

[10] = Cellular Toxicity (caspase-3) HUV-EC-C (AID 656);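 further: 0% = DMSO basal and 100% = 100 µM tamoxifen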
Method in brief: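 Read-out: luminescence proportional to caspase 3/7 activity, measured 20 min after adding Caspase-Glo 3/7 reagent. Cells (HUV-EC-C) had received compound for 16 hr at 37°C. Increases relative to DMSO and 100 uM tamoxifen gave concentration-response AC50 values.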

[11] = Cellular Toxicity (caspase-3) SHSY5Y (AID 657)
Method in brief: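 Cells plated and incubated 5 h at 37 °C, dosed over a concentration range, incubated 16 h, then given Caspase-Glo 3/7 reagent for 1 h at room temperature before luminescence reading. Staurosporine (10 uM) defined full stimulation.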

[12] = Cellular Toxicity (caspase-3) MRC-5 (AID 659);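 further: 0% = DMSO basal and 100% = 10 µM staurosporine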
Method in brief: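 Luminescent Caspase-Glo 3/7 read-out (1 h, room temperature) after a 16 h, 37 °C compound exposure of MRC-5 lung fibroblasts at 1500 cells/well. Concentration-response AC50 from Hill equation; 0% DMSO, 100% 10 uM staurosporine.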

[13] = Cellular Toxicity (caspase-3) SK-N-SH (AID 661);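 further: 0% = DMSO basal and 100% = 10 µM staurosporine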
Method in brief: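 Caspase 3/7 activation was read by luminogenic substrate cleavage after 16 hour treatment of SK-N-SH cells. Signal was scaled between DMSO and 10 uM staurosporine, and concentration-response data were fitted with the Hill equation for AC50.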

[14] = Cellular Toxicity (caspase-3) H-4-II-E (AID 663);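 further: cells exposed to compound for 16 hr before readout; 0% = DMSO basal and 100% = 100 µM tamoxifen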
Method in brief: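 Caspase 3/7 activation measured by luminescent aminoluciferin substrate cleavage after 16 hr compound treatment of H-4-II-E cells in complete medium. Increase normalized between DMSO (basal) and 100 uM tamoxifen (100%); Hill-equation AC50 from concentration-response.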

[15] = Cellular Toxicity (caspase-3) Hek293 (AID 664);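 further: cells exposed to compound for 16 h at 37 °C before readout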
Method in brief: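 Concentration-response qHTS: caspase 3/7 activation measured by luminescent aminoluciferin substrate cleavage after 16 h compound exposure of Hek 293 cells. AC50 from Hill equation, with DMSO as basal and 100 uM tamoxifen as 100%.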

[16] = Cellular Toxicity (caspase-3) N2a (AID 665);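 further: compound exposure lasted 16 h at 37 °C before readout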
Method in brief: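 Caspase-3/7 activation measured as luminescence from Caspase-Glo reagent (1 h, room temperature) after 16 h compound exposure of mouse N2a cells. AC50 values from Hill-equation concentration-response, scaled between DMSO and 10 uM staurosporine.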

[17] = Cellular Toxicity (caspase-3) Renal Proximal Tubule (AID 667);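 further: cells exposed to compound for 16 hours at 37 °C before detection; 0% = DMSO basal and 100% = 10 µM staurosporine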
Method in brief: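 In qHTS format, rat primary proximal tubule cells seeded at 1000 per well are exposed to compounds for 16 hours at 37 °C. An increase in Caspase-Glo 3/7 luminescence indicates caspase activation.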

[18] = qHTS assay for small molecule disruptors of the mitochondrial membrane potential - 5 hr assay (AID 651755; calls by dose curve; further: nearly all actives have a fitted effect of over 40% in size; further: potency means the concentration at half of the fitted maximal effect)
Method in brief: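 Membrane-potential dye readout: red aggregate (540 ex/590 em) versus green monomer (490 ex/535 em) fluorescence after 30 min dye loading, following 5 hr compound exposure at 37C of overnight-plated HepG2 cells.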

[19] = biological target: Peroxisome proliferator-activated receptor alpha (Homo sapiens) (UniProt Q07869); assay: qHTS assay for small molecule agonists of the peroxisome proliferator-activated receptor alpha (PPARalpha) signaling pathway (AID 651778); details: PathHunter PPARalpha complementation, chemiluminescence, 6 h; active compounds read high; further: % of control where 0% means no effect
Method in brief: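 Chemiluminescence from complemented enzyme reported PPARalpha activation in cells after 6 hr of compound treatment at 37 C. The detection reagent was incubated for 60 min at room temperature, and compounds were scored as agonists.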

[20] = qHTS assay for small molecule agonists of the antioxidant response element (ARE) signaling pathway measured by Nrf2-dependant transcriptional activity - cell viability counter screen (AID 720653; active means well fitted curve in the direction sought with a large enough effect in the repeat runs; an effect the other way counts as inactive or inconclusive; further: on the % scale 0 is the no-effect control and ±100 the full control effect); details: ARE-bla HepG2 viability, CellTiter-Glo ATP luminescence, 16 h; max response: active compounds read low
Method in brief: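 Cytotoxicity counter screen: intracellular ATP quantified by CellTiter-Glo luminescence in the same ARE-bla HepG2 plates, after 16 h compound exposure and a 2 h beta-lactamase substrate step.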

Sequence of Chromobox protein homolog 1 (Homo sapiens) (P83916 whole entry, looked up): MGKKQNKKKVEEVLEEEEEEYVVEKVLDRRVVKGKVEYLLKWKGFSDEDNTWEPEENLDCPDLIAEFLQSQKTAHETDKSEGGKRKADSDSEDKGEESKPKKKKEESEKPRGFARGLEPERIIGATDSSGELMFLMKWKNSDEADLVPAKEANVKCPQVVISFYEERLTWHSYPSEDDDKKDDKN
Sequence of Peroxisome proliferator-activated receptor alpha (Homo sapiens) (Q07869 whole entry, looked up): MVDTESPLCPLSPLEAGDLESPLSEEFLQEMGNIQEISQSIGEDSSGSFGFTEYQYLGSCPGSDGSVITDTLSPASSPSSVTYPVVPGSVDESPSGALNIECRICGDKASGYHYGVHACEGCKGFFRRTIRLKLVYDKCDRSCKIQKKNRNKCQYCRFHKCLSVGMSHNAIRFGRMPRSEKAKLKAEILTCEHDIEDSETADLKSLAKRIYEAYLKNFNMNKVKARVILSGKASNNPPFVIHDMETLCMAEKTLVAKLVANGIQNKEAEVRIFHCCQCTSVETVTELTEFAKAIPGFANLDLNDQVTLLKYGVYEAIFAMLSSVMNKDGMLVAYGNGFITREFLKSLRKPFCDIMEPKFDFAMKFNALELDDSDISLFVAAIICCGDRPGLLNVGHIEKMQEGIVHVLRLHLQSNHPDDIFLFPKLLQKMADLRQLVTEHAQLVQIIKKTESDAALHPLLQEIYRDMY

Oc1ccccc1O
active: Potency [1] 15.8 µM

NO
active: Potency [2] 0.006 µM

N#C/C(=C\c1ccc(O)c(O)c1)C(=O)NCCCNC(=O)/C(C#N)=C/c1ccc(O)c(O)c1
active: Potency [2] 3.77 µM

CC(C)COC(=O)c1ccccc1C(=O)OCC(C)C
inactive: Potency [3] > 92 µM | Potency [4] > 92 µM | Potency [5] > 92 µM | Potency [6] > 92 µM | outcome [7] | outcome [8] | outcome [9] | outcome [10] | outcome [11] | outcome [12] | outcome [13] | outcome [14] | outcome [15] | outcome [16] | outcome [17] | Potency [1] | Potency [18] | max response [19] -0.716% | max response [20] 7.97%

CCOC(=O)c1ccccc1N
inactive: Potency [3] > 92 µM | Potency [4] > 92 µM | Potency [5] > 92 µM | Potency [6] > 92 µM | outcome [7] | outcome [8] | outcome [9] | outcome [10] | outcome [11] | outcome [12] | outcome [13] | outcome [14] | outcome [15] | outcome [16] | outcome [17] | Potency [1] | Potency [18] | max response [19] -7.33% | max response [20] 3.82%

Oc1ccccc1Cl
inactive: Potency [3] > 92 µM | Potency [4] > 92 µM | Potency [5] > 92 µM | Potency [6] > 92 µM | outcome [7] | outcome [8] | outcome [9] | outcome [10] | outcome [11] | outcome [12] | outcome [13] | outcome [14] | outcome [15] | outcome [16] | outcome [17] | Potency [1] | Potency [18] | max response [19] -3.34% | max response [20] -1.76%

COC1=CC(=O)OC(CCc2ccc3c(c2)OCO3)C1 (stereo not given)
inactive: Potency [3] > 92 µM | Potency [4] > 92 µM | Potency [5] > 92 µM | Potency [6] > 92 µM | outcome [7] | outcome [8] | outcome [9] | outcome [10] | outcome [11] | outcome [12] | outcome [13] | outcome [14] | outcome [15] | outcome [16] | outcome [17] | Potency [18] | max response [19] -0.116% | max response [20] -4.13%

Nc1nc2[nH]c(=O)cnc2c(=O)[nH]1
active: Potency [2] 0.0095 µM

Brc1c(Br)c(Br)c2n[nH]nc2c1Br
inactive: Potency [2]

c1ccc(Nc2ccc3ccccc3c2)cc1
active: Potency [18] 42.2 µM
inactive: Potency [3] > 92 µM | Potency [4] > 92 µM | Potency [5] > 92 µM | Potency [6] > 92 µM | outcome [7] | outcome [8] | outcome [9] | outcome [10] | outcome [11] | outcome [12] | outcome [13] | outcome [14] | outcome [15] | outcome [16] | outcome [17] | Potency [1] | max response [19] 18.5% and 8.75% | max response [20] -8.38% and -2.45%

O=c1oc(Cl)c(Cl)c2ccccc12
active: Potency [2] 39.8 µM

CC(=O)/C=C/c1ccccc1
inactive: Potency [3] > 92 µM | Potency [4] > 92 µM | Potency [5] > 92 µM | Potency [6] > 92 µM | outcome [7] | outcome [8] | outcome [9] | outcome [10] | outcome [11] | outcome [12] | outcome [13] | outcome [14] | outcome [15] | outcome [16] | outcome [17] | Potency [1] | Potency [18] | max response [19] -5.69% | max response [20] -6.98%

c1ccc2c(c1)-c1cccc3cccc-2c13
inactive: Potency [3] > 92 µM | Potency [4] > 92 µM | Potency [5] > 92 µM | Potency [6] > 92 µM | outcome [7] | outcome [8] | outcome [9] | outcome [10] | outcome [11] | outcome [12] | outcome [13] | outcome [14] | outcome [15] | outcome [16] | outcome [17] | Potency [1] | Potency [18] | max response [19] -3.35% and -1.28% | max response [20] -12% and 0.837%

COc1ccc2c(c1)CCC1C2CC[C@@]2(C)C1CC[C@@H]2NCCCCCCN1C(=O)C=CC1=O (stereo not given in full)
active: Potency [2] 50.1 µM

CC(=O)C(C)=O
inactive: Potency [2]
